The source made the active and inactive calls. The calls were made as follows: active = hit-call score of the fitted dose curve at least 0.9, where 1 is the maximum; inactive = score below 0.9.
Assay: APR_HepG2_CellLoss_72hr: Apredica 72-hour HepG2 Assay for Cell Loss (AID 2282915)
Conditions: high-content imaging
How it was run: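 HepG2 cells exposed 72 h to compound at 0.39–200 uM (10 concentrations, duplicate) in 0.5% DMSO. Fixed with 3.7% formaldehyde and Hoechst 33342-stained. Imaged at 20x; nuclear count gives cell number, fitted bidirectionally versus DMSO.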

Row | SMILES | AC50 | outcome
1 | CC(C)(C)CC(C)(C)c1ccc(O)c(-n2nc3ccccc3n2)c1 | 65.5 µM (active) | 
2 | CC(=O)NC1(c2cccc(F)c2)CCN(CC[C@@]2(c3ccc(Cl)c(Cl)c3)CN(c3ccccc3)C(=O)CO2)CC1 | 21.3 µM (active) | 
3 | CCc1ccc(CCOc2ccc(CC3SC(=O)NC3=O)cc2)nc1 (stereo not given) | 112 µM (active) | 
4 | CCOC(=O)CC(O)(CC(=O)OCC)C(=O)OCC |  | inactive
5 | Oc1cc2ccccc2c2ccccc12 | 4.01 µM (active) | 
6 | CC[C@H](C)[C@@H](C(=O)O)n1sc2ccccc2c1=O |  | inactive
7 | CCCCC[C@H](O)CC(=O)CCc1ccc(O)c(OC)c1 |  | inactive
8 | CN1CCN(c2ccccc2/C=C2\SCCN(c3ccc(Cl)c(Cl)c3)C2=O)CC1 | 12.4 µM (active) | 
9 | Cc1oc(-c2ccccc2)nc1CCOc1ccc(C[C@H](Nc2ccccc2C(=O)c2ccccc2)C(=O)O)cc1 | 53.3 µM (active) | 
10 | CCc1nn(C2CCCCC2)c2cc(C3(C#N)CCC(C(=O)O)CC3)ccc12 (stereo not given) | 33.3 µM (active) | 
11 | CC[C@H](c1ccc(O)cc1)[C@@H](CC)c1ccc(O)cc1 |  | inactive
12 | N#C[C@@H]1CC(F)(F)CN1C(=O)CNC1CC2CCC(C1)N2c1ncccn1 (stereo not given in full) |  | inactive
13 | CCCCCCCCCCCCc1ccccc1S(=O)(=O)O | 149 µM (active) | 
14 | OCCC(F)(F)C(F)(F)C(F)(F)C(F)(F)C(F)(F)C(F)(F)C(F)(F)C(F)(F)F | 34.8 µM (active) | 
15 | C[C@@H]1C[C@H]2[C@@H]3CCC4=CC(=O)C=C[C@]4(C)[C@@]3(F)[C@@H](O)C[C@]2(C)[C@@]1(O)C(=O)COP(=O)(O)O | 6.32 µM (active) | 
16 | COCC(C)O (stereo not given) |  | inactive
17 | OC1CCCCC1 |  | inactive
18 | O=[N+]([O-])c1ccc(O)cc1 |  | inactive

Row | SMILES | AC50 | outcome
19 | CC(C)(C)c1cc(C(C)(C)C)c(O)c(C(C)(C)C)c1 | 39.1 µM (active) | 
20 | O=C(OCCOCCOC(=O)c1ccccc1)c1ccccc1 |  | inactive
21 | CCC(C)(C)C1CCC(O)CC1 (stereo not given) | 122 µM (active) | 
22 | Cc1cc(CCN2CCN(c3nsc4ccccc34)CC2)cc2c1NC(=O)CC2(C)C | 30.9 µM (active) | 
23 | c1ccc2cc3c(ccc4ccccc43)cc2c1 | 9.42 µM (active) | 
24 | CCCOC(=O)c1ccc(O)cc1 |  | inactive
25 | CN1CCC[C@H]1c1cccnc1 |  | inactive
26 | NC(=O)N(O)[C@@H]1C=C[C@H](Oc2cccc(Oc3ccc(F)cc3)c2)C1 | 94.7 µM (active) | 
27 | COC(=O)CCCCC(=O)OC |  | inactive
28 | CC(O)CO (stereo not given) |  | inactive
29 | O=C(O)Cc1cc(I)c(Oc2cc(I)c(O)c(I)c2)c(I)c1 |  | inactive
30 | CC(=O)CC(C)(C)O | 11 µM (active) | 
31 | CCN(CC)CCNc1ccc(CNC=O)c2sc3ccc(OC)cc3c(=O)c12 | 7.4 µM (active) | 
32 | CCCCC(CC)COC(=O)CCCCC(=O)OCc1ccccc1 (stereo not given) |  | inactive
33 | CC#C[C@]1(O)CC[C@H]2[C@@H]3CCC4=CC(=O)CCC4=C3[C@@H](c3ccc(N(C)C)cc3)C[C@@]21C |  | inactive
34 | c1ccc2c(c1)Cc1ccccc1-2 |  | inactive
35 | CCCCCCCCOC(=O)CCCCCCCCC(=O)OCCCCCCCC |  | inactive

Assay: APR_HepG2_P-H2AX_72hr: Apredica 72-hour HepG2 Assay for H2AX Phosphorylation (AID 2282916);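 also: phospho-histone H2A.x immunostain intensity per cell marking DNA damage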
Conditions: imaging, actives raise or lower the signal
How it was run: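 Phospho-H2A.x imaging endpoint in HepG2 after 72 hr compound exposure (0.39–200 uM, duplicate wells). Activity derived by bidirectional curve fitting with DMSO as baseline.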

Row | SMILES | AC50 | outcome
36 | CC(C)(C)CC(C)(C)c1ccc(O)c(-n2nc3ccccc3n2)c1 | 61.7 µM (active) | 
37 | CC(=O)NC1(c2cccc(F)c2)CCN(CC[C@@]2(c3ccc(Cl)c(Cl)c3)CN(c3ccccc3)C(=O)CO2)CC1 | 21.8 µM (active) | 
38 | CCc1ccc(CCOc2ccc(CC3SC(=O)NC3=O)cc2)nc1 (stereo not given) | 103 µM (active) | 
39 | CCOC(=O)CC(O)(CC(=O)OCC)C(=O)OCC |  | inactive
40 | Oc1cc2ccccc2c2ccccc12 | 58.6 µM (active) | 
41 | CC[C@H](C)[C@@H](C(=O)O)n1sc2ccccc2c1=O |  | inactive
42 | CCCCC[C@H](O)CC(=O)CCc1ccc(O)c(OC)c1 |  | inactive
43 | CN1CCN(c2ccccc2/C=C2\SCCN(c3ccc(Cl)c(Cl)c3)C2=O)CC1 |  | inactive
44 | Cc1oc(-c2ccccc2)nc1CCOc1ccc(C[C@H](Nc2ccccc2C(=O)c2ccccc2)C(=O)O)cc1 | 59 µM (active) | 
45 | CCc1nn(C2CCCCC2)c2cc(C3(C#N)CCC(C(=O)O)CC3)ccc12 (stereo not given) | 84 µM (active) | 
46 | CC[C@H](c1ccc(O)cc1)[C@@H](CC)c1ccc(O)cc1 |  | inactive
47 | N#C[C@@H]1CC(F)(F)CN1C(=O)CNC1CC2CCC(C1)N2c1ncccn1 (stereo not given in full) |  | inactive
48 | CCCCCCCCCCCCc1ccccc1S(=O)(=O)O | 111 µM (active) | 
49 | OCCC(F)(F)C(F)(F)C(F)(F)C(F)(F)C(F)(F)C(F)(F)C(F)(F)C(F)(F)F | 29.7 µM (active) | 
50 | C[C@@H]1C[C@H]2[C@@H]3CCC4=CC(=O)C=C[C@]4(C)[C@@]3(F)[C@@H](O)C[C@]2(C)[C@@]1(O)C(=O)COP(=O)(O)O | 1.09 µM (active) | 
51 | COCC(C)O (stereo not given) |  | inactive
52 | OC1CCCCC1 |  | inactive
53 | O=[N+]([O-])c1ccc(O)cc1 |  | inactive

Row | SMILES | AC50 | outcome
54 | CC(C)(C)c1cc(C(C)(C)C)c(O)c(C(C)(C)C)c1 |  | inactive
55 | O=C(OCCOCCOC(=O)c1ccccc1)c1ccccc1 |  | inactive
56 | CCC(C)(C)C1CCC(O)CC1 (stereo not given) | 112 µM (active) | 
57 | Cc1cc(CCN2CCN(c3nsc4ccccc34)CC2)cc2c1NC(=O)CC2(C)C | 11.2 µM (active) | 
58 | c1ccc2cc3c(ccc4ccccc43)cc2c1 |  | inactive
59 | CCCOC(=O)c1ccc(O)cc1 |  | inactive
60 | CN1CCC[C@H]1c1cccnc1 |  | inactive
61 | NC(=O)N(O)[C@@H]1C=C[C@H](Oc2cccc(Oc3ccc(F)cc3)c2)C1 |  | inactive
62 | COC(=O)CCCCC(=O)OC |  | inactive
63 | CC(O)CO (stereo not given) |  | inactive
64 | O=C(O)Cc1cc(I)c(Oc2cc(I)c(O)c(I)c2)c(I)c1 |  | inactive
65 | CC(=O)CC(C)(C)O | 0.032 µM (active) | 
66 | CCN(CC)CCNc1ccc(CNC=O)c2sc3ccc(OC)cc3c(=O)c12 |  | inactive
67 | CCCCC(CC)COC(=O)CCCCC(=O)OCc1ccccc1 (stereo not given) |  | inactive
68 | CC#C[C@]1(O)CC[C@H]2[C@@H]3CCC4=CC(=O)CCC4=C3[C@@H](c3ccc(N(C)C)cc3)C[C@@]21C |  | inactive
69 | c1ccc2c(c1)Cc1ccccc1-2 |  | inactive
70 | CCCCCCCCOC(=O)CCCCCCCCC(=O)OCCCCCCCC |  | inactive

From PubChem BioAssay (EPA / NIEHS)
